Here are results for 87 compounds from PubChem BioAssay AID652067 (The Scripps Research Institute Molecular Screening Center, 2013).

Out of some 370,000 compounds screened, about 5,400 (1.5%) were called active.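 How the source made its calls: active means activation above the mean of all tested compounds plus 3 SD (cut at about 5.5% in these data); inactive means the rest.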 The list comes from a sample in which actives are over-represented; it also holds similar structures and randomly drawn compounds.

The subject of the assay is DAF-12 nuclear receptor (Haemonchus contortus). As to the kind of experiment: H. contortus DAF-12 nuclear receptor activators, primary screen, cell-based, luminescence, HEK293, lit1-tk-luc reporter (AID 652067).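 Further: 100% = response to 3 µM Δ7-dafachronic acid high control.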 The following applies: HEK293 hcDAF-12 lit1-tk-luc reporter, at 6.8 µM, active compounds read high, 0% DMSO, 100% Δ7-dafachronic acid.
As for `Cc1[nH]c2ccccc2c1CC(=O)Nc1ccc(Nc2cccnc2)c(-c2cccc(Cl)c2)c1`, the activation is 1.03% (inactive).

As for `C#CCCN([C@H](C(=O)OC)C(C)C)S(=O)(=O)c1ccc(F)cc1Br`, the activation was -1.11% (inactive).

Take `COc1cccc(CNC(=O)C2CCCN(c3nc4ccccc4o3)C2)c1OC` (configuration not stated): the activation is -1.83% (inactive).

Turning to `FC(F)(F)Oc1ccc(-c2cn3cccnc3n2)cc1`, the activation was 0.45% (inactive).

Turning to `O=C(NCc1ccco1)/C(=C/c1ccco1)NC(=O)c1ccccc1`, the activation was -0.96% (inactive).

For `O=S(=O)(c1ccccc1)N1CCC(c2nc3ccccc3o2)CC1`, the activation was 2.42% (inactive).

Turning to `COCCN1CCn2c(nc3cc(NS(C)(=O)=O)ccc32)C1`, the activation is 0.72% (inactive).

Turning to `COc1ccccc1-c1sc2ccccc2c1C#CC1(O)CCCCC1`, the activation is 1.87% (inactive).

As to `O=C(Nc1ccn(Cc2ccccc2)n1)c1cccc(F)c1`, the activation was 8.2% (active).

`Cc1ccc(-n2nc3c(c2NC(=O)CCC2CCCCC2)CS(=O)C3)cc1` (configuration not stated): the activation is 1.64% (inactive).

As for `CCOC(=O)[C@]12CCCC=C1N(Cc1ccc(OC)cc1)C(=O)[C@@H]2CC(=O)NCc1cccs1`, the activation is -0.39% (inactive).

For `COc1cccc(-c2nnc(SCCOc3ccc4c(C)cc(=O)oc4c3)o2)c1`, the activation was 0.05% (inactive).

For `Cc1nc(CNc2ncnc3ccc(-c4ccc5c(c4)OCO5)cc23)cs1`, the activation was -1.68% (inactive).

With `CC(C)(C)c1ccc(C(=O)Nc2cc(Cl)c(Br)cc2C(=O)O)cc1`, the activation is 2.27% (inactive).

Turning to `CN1[C@H](Cc2ccccc2)COc2cccc(N3CCSCC3)c2S1(=O)=O`, the activation was 3.54% (inactive).

As to `O=C(O)Cn1cnc2c(NCc3ccccc3)ncnc21`, the activation was 0.95% (inactive).

For the compound `CCOC(=O)c1cnn(Cc2ccccc2Cl)c1N`, the activation was 1.1% (inactive).

Regarding `Cn1c(=O)cc(SCC(=O)N2CCN(C(=O)c3ccco3)CC2)c2ccccc21`, the activation was -0.81% (inactive).

Take `Cc1c(C=O)c2ccccc2n1CC(=O)O`: the activation is 9.3% (active).

As for `C#CCN([C@H](C(=O)OC)C(C)CC)S(=O)(=O)c1ccccc1Br` (some centres not stated), the activation was -3.57% (inactive).

Turning to `COC(=O)Nc1ccc(S(=O)(=O)N(C)CC(F)(F)C(F)F)cc1`, the activation is -2.07% (inactive).

In the case of `Nc1ccc2c(c1)C(O)c1ccc(Cl)cc1-2` (configuration not stated), the activation was 0.07% (inactive).

In the case of `COc1ccc(C(=O)CC(=O)c2ccc(C)cc2)c(O)c1`, the activation is -0.09% (inactive).

As for `CCn1c(=O)n2n(c1=O)[C@@]1(C=C3CCCC[C@H]32)N=C(NC(=O)c2ccccc2)N(Cc2ccccc2)[C@H]1Cc1ccccc1`, the activation is -1.71% (inactive).

Regarding `Cc1c[nH]c2cccc(-c3ccc(Cl)cc3)c12`, the activation is 2.81% (inactive).

For the compound `COc1ccc(-c2cc3n(n2)CCc2nc4ccccc4n2-3)cc1`, the activation is 2.18% (inactive).

Turning to `Cc1ccc(-c2nc(C3CCCN(S(=O)(=O)c4ccc(Br)s4)C3)no2)cc1` (configuration not stated), the activation was -1.74% (inactive).

With `Cc1ccc(N(C(=O)CNC(=O)c2ccco2)C(C(=O)NC2CCCC2)c2ccncc2)cc1` (configuration not stated), the activation is 0.7% (inactive).

In the case of `O=C(COC(=O)c1ccccn1)NNC(=O)c1ccc([N+](=O)[O-])cc1`, the activation is 1.23% (inactive).

In the case of `C/C(=N\NC(=S)NCc1ccccc1)c1ccc(Cl)cc1`, the activation is -0.65% (inactive).

Take `Cc1ccc(Cn2cc(CN3[C@@H](CC(C)C)COc4ccc(Cl)cc4S3(=O)=O)nn2)cc1`: the activation is -0.25% (inactive).

For the compound `O=C(Cc1ccc(Cl)cc1)NC(=S)Nc1ccccc1O`, the activation was -0.62% (inactive).

As to `O=C(c1cnn(-c2ccc(Cl)cc2)c1)c1ccccc1O`, the activation was 6.75% (active).

On to `O=C(N1CCOCC1)N1CC[C@H]2[C@H](CCCN2Cc2ccc(F)cc2)C1`, for which the activation is 0.64% (inactive).

Take `COc1cccc(Nc2nc(N)c([N+](=O)[O-])c(NCc3ccco3)n2)c1`: the activation was -3.76% (inactive).

`CC(OC(=O)c1cc2ccccc2[nH]1)C(=O)N(C)c1ccccc1` (configuration not stated): the activation is 2.38% (inactive).

For the compound `C[C@H](C(=O)N(C)c1ccccc1)[C@@H](O)c1ccc(Cl)cc1`, the activation is -1.63% (inactive).

As to `COc1ccc(C2=Nc3ccccc3NC(=O)C2N(C(=O)c2cc3ccccc3[nH]2)c2ccccc2)cc1` (configuration not stated), the activation was 6.3% (active).

With `COc1cc(/C=C/C(=O)n2cnc3ccccc32)cc(OC)c1OC`, the activation was 0.33% (inactive).

As to `CC(OC(=O)CNC(=O)c1ccco1)C(=O)Nc1ccc(Cl)cn1` (configuration not stated), the activation was -2.11% (inactive).

Consider `O=C(CSc1nnc(-c2ccccn2)n1-c1ccccc1)Nc1ccc2c(c1)OCO2`, for which the activation is -1.02% (inactive).

Consider `O=C(NCCc1cccc(F)c1)C1CCCN(c2nc3ccccc3s2)C1` (configuration not stated), for which the activation is -1.62% (inactive).

With `O=C(Nc1cc(Cl)cc(Cl)c1)OCCN1CCCC12CCC(c1ccccc1)CC2` (configuration not stated), the activation is -0.18% (inactive).

Take `c1ccc(Cc2c(-c3ccco3)nc3c4ccccc4ccn23)cc1`: the activation is 12% (active).

In the case of `O=C(N[C@H](C(=O)N1CCC[C@H]1C(=O)NCCc1ccccc1Cl)c1ccccc1)c1ccccc1`, the activation was -0.38% (inactive).

Regarding `CS(=O)(=O)N(CC(=O)Nc1ccc(F)cc1F)c1cccc([N+](=O)[O-])c1`, the activation was -0.66% (inactive).

As for `COc1nc(N=C(N)N)nc2c(C)cccc12`, the activation is 6.14% (active).

For `CCCCN(C)C(=O)c1ccc2c(c1)N(CC)C(=O)c1ccccc1S2(=O)=O`, the activation is 6.63% (active).

With `CC1=C(C)CC(C(=O)NC(C)CCc2ccccc2)C(C(=O)O)C1` (configuration not stated), the activation is -2.02% (inactive).

Take `COC(=O)c1cc(N2CCNCC2)nc2ccccc12`: the activation was 0.41% (inactive).

For the compound `COc1ccc(C(=O)C[n+]2ccc(N)c(C)c2C)cc1`, the activation was -1.41% (inactive).

As for `Cc1ccc(NC(=O)N2CCC(C(=O)NCc3ccc(F)cc3)CC2)cc1`, the activation was -0.76% (inactive).

Turning to `CCOC(=O)c1ccccc1NC(=O)COC(=O)CCC(=O)N1CCOCC1`, the activation was -0.53% (inactive).

For `O=C(Nc1ccccc1)Nc1nc2ccccc2s1`, the activation was 15.3% (active).

As for `CN1CCN(c2ccc(NC(=O)c3ccc4c(c3)OCCO4)cc2Cl)CC1`, the activation was 6.55% (active).

Take `C/C(=N\OC(=O)c1ccccc1)c1c(C)nc2cc(C)ccn12`: the activation is -1.05% (inactive).

As to `CC(=O)c1cccc(NC(=O)COc2ccc(S(=O)(=O)N3CCOCC3)cc2)c1`, the activation is -0.45% (inactive).

In the case of `Cc1ccsc1C(=O)NC1CCCCC1C` (configuration not stated), the activation was -1.43% (inactive).

For the compound `CC(=O)NC(c1ccccc1)c1nc(-c2cccc(C(C)C)c2)cs1` (configuration not stated), the activation is -2.11% (inactive).

For `CC[C@@H](CCC(=O)N(c1ccccc1)c1ccccc1)C1CC1`, the activation is -2.66% (inactive).

Turning to `CSCCC(NC(=O)c1ccco1)C(=O)Nc1cc(C)ccn1` (configuration not stated), the activation was 5.45% (inactive).

In the case of `Cc1cc(C)n(C(=O)CCNC(=O)c2ccccc2Cl)n1`, the activation is -1.04% (inactive).

As to `CCOc1cccc(/C=C/c2ccc3ccccc3n2)c1OC(C)=O`, the activation was 6.5% (active).

As for `CCOc1ccc(Oc2c(Cl)cnn(-c3ccc(C)cc3)c2=O)cc1`, the activation was -0.82% (inactive).

For the compound `CC1CCCCC1NC(=O)/C(C#N)=C/C=C/c1ccccc1[N+](=O)[O-]` (configuration not stated), the activation is -0.31% (inactive).

As for `CCCCN1CCN(C(=O)c2ccc3c(c2)NC(=O)C(C)(C)O3)CC1`, the activation was 0.06% (inactive).

As for `CS(=O)(=O)N(Cc1ccccc1Cl)c1ccc(C(=O)NCc2cccnc2)cc1`, the activation was -2.13% (inactive).

Regarding `Cc1cc(=O)oc(C)c1C(=O)NCCN(C)Cc1ccccc1`, the activation was -0.39% (inactive).

For `CCCc1nc2c3ccccc3ccn2c1Cc1ccccc1C(F)(F)F`, the activation is 5.09% (inactive).

`CC(=O)N1CCCN(C2=Nc3ccccc3Sc3ccccc32)CC1`: the activation is -0.4% (inactive).

Take `CCC(NC(=O)C1C2C=CC3(CN(Cc4ccccc4)C(=O)C13)O2)c1ccccc1` (configuration not stated): the activation is -1.89% (inactive).

For `O=S(=O)(Nc1ccc2nc(-c3ccco3)[nH]c2c1)c1ccccc1`, the activation was 1.02% (inactive).

For `Cc1cccnc1NC(=O)Cn1c(=O)oc2ccccc21`, the activation was 6.75% (active).

On to `COc1cc(NC(=O)CN(C)S(=O)(=O)c2ccc3nc(C)sc3c2)cc(OC)c1`, for which the activation is -1.14% (inactive).

On to `Cc1cccc(N2Cc3ccccc3C2=NC(=O)c2ccc(Cl)nc2)c1`, for which the activation is 5.83% (active).

Turning to `O=C(Nc1ccc2ccccc2c1)Nc1ccc2snnc2c1`, the activation is -0.5% (inactive).

For the compound `CCC(=O)Nc1ccc2c(c1)C(=O)N(C)[C@H]1CC[C@H](CC(=O)NCCOC)O[C@@H]1CO2`, the activation is -0.71% (inactive).

As to `CCC(C)[C@@H](C(=O)OC)N(CCc1cn(Cc2ccccc2)nn1)S(=O)(=O)c1ccccc1Br` (some centres not stated), the activation is -2.4% (inactive).

In the case of `c1ccc(C2=Nc3cccc4cccc(c34)N2)cc1`, the activation is 6.59% (active).

In the case of `Cc1nc2cc(NC(=O)Nc3cccc(F)c3)ccc2n1C`, the activation is 11.1% (active).

With `O=S1(=O)c2c(cccc2N2CC[C@H](O)C2)O[C@@H]2CCN1C2`, the activation is -1.21% (inactive).

Regarding `COC(=O)C1=C(C)N(Cc2cccc(C(F)(F)F)c2)C(=NCc2ccccc2)NC1c1ccc(Cl)cc1` (configuration not stated), the activation is -0.23% (inactive).

`Cc1ccc2[nH]c(C(=O)O)c(NC(=O)c3ccccc3[N+](=O)[O-])c2c1`: the activation is 3.39% (inactive).

Take `COc1ccc(-c2cn3ccsc3n2)cc1`: the activation is 6.33% (active).

Regarding `CCN(c1ccccc1)S(=O)(=O)c1cc(C(=O)NCc2ccccn2)ccc1C`, the activation is -0.36% (inactive).

For `CCCCc1nc2ccccc2c(NC(=O)CN2CCN(C)CC2)c1CCC`, the activation was 0.46% (inactive).

For the compound `O=C(/C=C/c1cnc2ccccc2n1)NC1CCCCCC1`, the activation was 8.85% (active).
